# Values joined by “and” are separate entries in the source; they are usually repeats but may differ in a detail not shown here. Identical values can stand only once. Records with an inconclusive call do not appear. Entries that show only a call come without a potency. More than one record can exist for a structure, and the calls need not agree. Active and inactive are the calls of the source. Unless noted, calls follow the shape of the dose curve; as a rule, active = well fitted curve in the direction sought with a large enough effect in the repeat runs; inconclusive = weak or mixed curves; inactive = no such curve, though single readings can be large; an effect the other way counts as inactive or inconclusive. Peptide text beside a SMILES is read from it.
# What was measured:
# [1] = target: Cytochrome P450 2D6 (Homo sapiens) (UniProt P10635); assay: Cytochrome P450 family 2 subfamily D member 6 (CYP2D6) small molecule antagonists: luciferase biochemical (cell-free) qHTS assay (AID 1645840); also: nearly all actives have a fitted effect of over 55% in size; also: potency is read from the fitted curve at half-maximal effect
# Cytochrome P450 2D6 (Homo sapiens), sequence (P10635 whole entry, looked up): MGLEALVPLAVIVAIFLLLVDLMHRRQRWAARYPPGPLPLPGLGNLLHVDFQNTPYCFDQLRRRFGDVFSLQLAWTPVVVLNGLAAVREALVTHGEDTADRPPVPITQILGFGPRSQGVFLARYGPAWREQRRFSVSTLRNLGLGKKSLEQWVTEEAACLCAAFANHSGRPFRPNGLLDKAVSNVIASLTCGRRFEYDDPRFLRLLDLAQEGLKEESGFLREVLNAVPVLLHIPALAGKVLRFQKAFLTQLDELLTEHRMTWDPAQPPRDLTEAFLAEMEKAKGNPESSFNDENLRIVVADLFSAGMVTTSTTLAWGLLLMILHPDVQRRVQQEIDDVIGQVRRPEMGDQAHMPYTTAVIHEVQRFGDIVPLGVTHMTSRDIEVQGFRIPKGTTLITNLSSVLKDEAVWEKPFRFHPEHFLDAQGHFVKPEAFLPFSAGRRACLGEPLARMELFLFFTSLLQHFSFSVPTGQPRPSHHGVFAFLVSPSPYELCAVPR
# In short: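 P450-Glo luminescent screen: recombinant CYP2D6 enzyme–proluciferin substrate mix preincubated with compound 10 min at room temperature, then NADPH regeneration added for 1 h at room temperature. Detection reagent added for 20 min; luciferin light read as relative luminescence units.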
# [2] = target: Cytochrome P450 2C9 (Homo sapiens) (UniProt P11712); assay: Cytochrome P450 family 2 subfamily C member 9 (CYP2C9) small molecule antagonists: luciferase biochemical (cell-free) qHTS assay (AID 1645842); also: nearly all actives have a fitted effect of over 55% in size; also: potency is read from the fitted curve at half-maximal effect
# Cytochrome P450 2C9 (Homo sapiens), sequence (P11712 whole entry, looked up): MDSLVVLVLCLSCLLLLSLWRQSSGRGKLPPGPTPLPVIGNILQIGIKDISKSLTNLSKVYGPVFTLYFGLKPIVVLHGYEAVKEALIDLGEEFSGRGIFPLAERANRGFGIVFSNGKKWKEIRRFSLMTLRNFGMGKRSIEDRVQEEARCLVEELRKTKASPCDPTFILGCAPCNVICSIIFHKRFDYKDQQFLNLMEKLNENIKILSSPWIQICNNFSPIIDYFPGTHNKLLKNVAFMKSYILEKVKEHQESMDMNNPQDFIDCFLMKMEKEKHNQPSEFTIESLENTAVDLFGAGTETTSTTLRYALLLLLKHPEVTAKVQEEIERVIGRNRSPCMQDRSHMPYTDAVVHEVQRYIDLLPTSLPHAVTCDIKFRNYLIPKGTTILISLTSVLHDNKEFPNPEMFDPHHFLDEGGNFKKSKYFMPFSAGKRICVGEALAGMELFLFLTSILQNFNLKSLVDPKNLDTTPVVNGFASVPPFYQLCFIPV
# In short: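 Luminescence, after 20 min with luciferin detection reagent, reflected CYP2C9 turnover during a 1 h NADPH-driven reaction at 37C. Enzyme-substrate mix contained 0.4% bovine serum albumin and was preincubated with compound 10 min at room temperature.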
# [3] = target: Cytochrome P450 3A4 (Homo sapiens) (UniProt P08684); assay: Cytochrome P450 family 3 subfamily A member 4 (CYP3A4) small molecule antagonists: luciferase qHTS assay (AID 1645841); also: nearly all actives have a fitted effect of over 45% in size; also: potency is read from the fitted curve at half-maximal effect
# Cytochrome P450 3A4 (Homo sapiens), sequence (P08684 whole entry, looked up): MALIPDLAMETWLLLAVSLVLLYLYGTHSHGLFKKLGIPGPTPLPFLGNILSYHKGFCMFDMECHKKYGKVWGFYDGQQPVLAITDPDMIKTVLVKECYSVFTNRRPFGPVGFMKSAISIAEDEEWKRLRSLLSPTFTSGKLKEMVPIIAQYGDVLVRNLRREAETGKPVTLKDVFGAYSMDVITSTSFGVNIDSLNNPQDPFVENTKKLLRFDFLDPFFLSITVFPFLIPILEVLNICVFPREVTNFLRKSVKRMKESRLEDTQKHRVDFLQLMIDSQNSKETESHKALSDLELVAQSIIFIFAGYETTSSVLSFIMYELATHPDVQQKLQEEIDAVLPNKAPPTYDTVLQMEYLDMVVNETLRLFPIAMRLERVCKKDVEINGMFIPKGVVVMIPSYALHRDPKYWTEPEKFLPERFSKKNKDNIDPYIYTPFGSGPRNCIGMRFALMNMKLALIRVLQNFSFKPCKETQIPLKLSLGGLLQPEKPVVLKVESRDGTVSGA
# In short: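 P450-Glo CYP3A4 enzyme with proluciferin substrate preincubated 10 min with compound at room temperature, then NADPH regeneration 1 h. Luciferin detection reagent added for 20 min; luminescence recorded. Ketoconazole positive control.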
# [4] = Primary qHTS for small molecule stabilizers of the endoplasmic reticulum resident proteome: Secreted ER Calcium Modulated Protein (SERCaMP) assay (AID 1508630; active = well fitted curve in the direction sought with a large enough effect; an effect the other way counts as inactive or inconclusive)
# In short: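 GLuc-SERCaMP-expressing SH-SY5Y cells, pretreated 16 h with compound, are challenged with thapsigargin to empty ER calcium stores; after 4 h, coelenterazine is added directly to the medium and luminescence is imaged.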
# [5] = A High-Content qHTS Against Drug Library for the Identification of Small Molecules that Inhibit DYT1 Early Onset Primary Dystonia-Associated Cell Pathology (AID 1645839; calls by dose curve; also: series mostly up to about 46 µM)
# In short: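 Flp-In T-REx 293 cells with tetracycline-inducible EGFP-delE hTOR1A (WT EGFP-hTOR1A as reference), 800 cells/well; compound added with tetracycline, 48 h at 37 C. Fixed, permeabilized cells imaged; %pathology (punctate TorsinA) primary, cell count counterscreen.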
# [6] = Primary qHTS for inhibitors of nuclear receptor binding SET domain protein 2 (NSD2) in an isogenic RCH-ACV NSD2 p.E1099K mutant (9B) (AID 1645876; active = well fitted curve in the direction sought with a large enough effect; an effect the other way counts as inactive or inconclusive; also: nearly all actives have a fitted effect of over 70% in size; also: potency is read from the fitted curve at half-maximal effect)
# [7] = Primary qHTS for inhibitors of nuclear receptor binding SET domain protein 2 (NSD2) in an RCH-ACV wild type WT cells (2C) (AID 1645877; active = well fitted curve in the direction sought with a large enough effect; an effect the other way counts as inactive or inconclusive; also: nearly all actives have a fitted effect of over 70% in size; also: potency is read from the fitted curve at half-maximal effect)
smiles,measurement,setting,value
COc1cccc2c1CCC[C@H]2CN(C)CCc1ccc2ccoc2c1,Potency,[1],0.0535 µM (active)
same,Potency,[2],0.425 µM (active)
CNC1CCN(C(Cc2cccc(-c3ccncc3)c2)C(=O)c2sc3c(F)ccc(F)c3c2Cl)CC1 (centres undefined),Potency,[1],0.19 µM (active)
same,Potency,[3],0.12 µM (active)
CCCCCCCC(=O)O,Potency,[1],inactive
same,Potency,[2],inactive
CC(=O)N[C@@H](CC(=O)O)C(=O)N[C@@H](CCC(=O)O)C(=O)O (Ac-Asp-Glu-OH),outcome,[4],inactive
O=C(O)c1cc(=O)c2c3nc4ccccc4oc-3cc(=O)c2[nH]1,Potency,[1],1.9 µM (active)
same,Potency,[2],26.8 µM (active)
CCOc1ccc(C(Nc2ccccn2)c2ccc3ccc(C)nc3c2O)cc1C (centres undefined),Potency,[1],inactive
same,Potency,[2],4.77 µM (active)
CC(=O)OC(C)OC(=O)C(C)c1ccc(-c2ccccc2)c(F)c1 (centres undefined),outcome,[5],inactive
same,Potency,[6],inactive
same,Potency,[7],inactive
c1ccc(C(OC2CCN(CCCc3nn[nH]n3)CC2)c2ccccc2)cc1,Potency,[1],6.01 µM (active)
same,Potency,[3],inactive
same,Potency,[2],inactive
same,Potency,[6],inactive
same,Potency,[7],inactive
O=C1C[C@@H](c2ccc(O)cc2)Oc2cc(O)ccc21,Potency,[1],inactive
same,Potency,[2],12 µM (active)
O=C(O)CCC(=O)C(=O)O,Potency,[1],inactive
same,Potency,[2],inactive
CNC(=O)COC(=O)NCCC1CCN(c2cccc(C)n2)CC1,Potency,[1],inactive
same,Potency,[2],inactive
same,Potency,[6],inactive
same,Potency,[7],inactive
CC(=O)N1CCN(NC(=O)c2ccc(F)cc2)CC1,Potency,[1],inactive
same,Potency,[2],inactive
same,Potency,[6],inactive
same,Potency,[7],inactive
Cc1cc(C)c(S(=O)(=O)N(Cc2ccc(-c3cccc(S(C)(=O)=O)c3)cc2)Cc2ccc(C(F)(F)F)o2)c(C)c1,Potency,[1],inactive
same,Potency,[2],0.268 µM (active)
same,Potency,[6],inactive
same,Potency,[7],inactive
CCc1cc2c(=O)c(-c3nc4ccccc4s3)coc2c(CN2CCCCC2)c1O,Potency,[1],inactive
same,Potency,[2],0.12 µM (active)
same,Potency,[6],inactive
same,Potency,[7],inactive
COCCCNCC1COc2ccccc2O1 (centres undefined),Potency,[1],9.52 µM (active)
same,Potency,[2],inactive
same,Potency,[6],inactive
same,Potency,[7],inactive
CCCCN(CCCC)C(=O)CN1C[C@H](c2ccc3c(c2)OCO3)[C@@H](C(=O)O)[C@@H]1c1ccc(OC)cc1,Potency,[1],19 µM (active)
same,Potency,[2],21.3 µM (active)
same,Potency,[6],inactive
same,Potency,[7],inactive
CC(=O)NCCCCn1c2c(c3ccccc31)C(=O)NCC2,Potency,[1],inactive
same,Potency,[2],inactive
same,Potency,[6],inactive
same,Potency,[7],inactive
CC1(C)CC(=O)N(CCCCN2CCN(c3ncccn3)CC2)C(=O)C1,Potency,[1],inactive
same,Potency,[2],inactive
same,Potency,[6],inactive
same,Potency,[7],inactive
C[C@@H](Nc1cc(NS(=O)(=O)N2CCC2)nc(SCc2cccc(F)c2F)n1)[C@@H](O)CO,Potency,[1],inactive
same,Potency,[2],inactive
same,Potency,[6],inactive
same,Potency,[7],inactive
C[C@H]1CN(C[C@H](Cc2ccccc2)C(=O)NCC(=O)O)CC[C@@]1(C)c1cccc(O)c1,Potency,[1],inactive
same,Potency,[2],inactive
same,Potency,[6],inactive
same,Potency,[7],inactive
N[C@@H](CC(=O)N1CCn2c(nnc2C(F)(F)F)C1)Cc1[nH]nc2c(F)c(F)ccc12,Potency,[1],inactive
same,Potency,[2],inactive
same,Potency,[6],inactive
same,Potency,[7],inactive
CCOC(=O)N1CCC(NCCNC(=O)c2ccccc2C)CC1,Potency,[1],10.7 µM (active)
same,Potency,[2],inactive
same,Potency,[6],inactive
same,Potency,[7],inactive
CC1(C)C(=O)C(C)(C)c2cc(C(=O)Nc3ccc(C(=O)O)cc3)ccc21,Potency,[1],inactive
same,Potency,[2],inactive
same,Potency,[6],inactive
same,Potency,[7],inactive
O=C1NC(=Nc2ccccc2F)S/C1=C\c1ccc(C(=O)O)cc1,Potency,[1],inactive
same,Potency,[2],10.7 µM (active)
same,Potency,[6],inactive
same,Potency,[7],inactive
NS(=O)(=O)OC[C@@H]1C[C@@H](n2ccc3c(N[C@H]4CCc5ccccc54)ncnc32)C[C@@H]1O,Potency,[1],inactive and 8.49 µM (active)
same,Potency,[2],21.3 µM (active)
same,Potency,[6],325 nM (active) and 409 nM (active) and 525 nM (active)
same,Potency,[7],365 nM (active) and 515 nM (active) and 525 nM (active)
COc1cc(NC(=O)c2ccccn2)ccc1Cl,Potency,[1],23.9 µM (active)
same,Potency,[2],23.9 µM (active)
same,Potency,[6],inactive
same,Potency,[7],inactive
CN(C)C/C=C/C(=O)Nc1ccc(C(=O)Nc2cccc(Nc3ncc(Cl)c(-c4c[nH]c5ccccc45)n3)c2)cc1,Potency,[1],inactive
same,Potency,[2],7.56 µM (active)
same,Potency,[6],18.3 nM (active) and 52.5 nM (active)
same,Potency,[7],18.3 nM (active) and 46.8 nM (active)
CNC(=O)O[C@H]1COc2ccc(N3CCN(C4COC4)CC3)cc2[C@@H]1NC(=O)c1ccc(F)cc1,Potency,[1],inactive
same,Potency,[2],inactive
same,Potency,[6],inactive
same,Potency,[7],inactive
CCC(CC)n1ccc2c(C(=O)NCc3c(C)cc(C)[nH]c3=O)cc(C#N)cc21,Potency,[1],inactive
same,Potency,[2],4.77 µM (active)
same,Potency,[6],inactive
same,Potency,[7],inactive
